# Measurements from article PMC7862700, “An all-to-all approach to the identification of sequence-specific readers for epigenetic DNA modifications on cytosine”.
# Experiments:
# Test in all cases: DAPPL (digital affinity profiling via proximity ligation, sequencing); 10 mM Tris-HCl pH 7.5, 50 mM NaCl, 1 mM DTT, 4% glycerol, room temperature, 30 min; GST-TFs on glutathione beads, 16-mer random dsDNA library, 0.1% formaldehyde crosslink after washing; high values mean tight binding
# Conditions in all cases: protein: recombinant; tags: N-terminal GST; dsDNA, one strand shown
# [1] = biological target: T1, ERF (Homo sapiens, UniProt P50548 1-548)
# T1 sequence: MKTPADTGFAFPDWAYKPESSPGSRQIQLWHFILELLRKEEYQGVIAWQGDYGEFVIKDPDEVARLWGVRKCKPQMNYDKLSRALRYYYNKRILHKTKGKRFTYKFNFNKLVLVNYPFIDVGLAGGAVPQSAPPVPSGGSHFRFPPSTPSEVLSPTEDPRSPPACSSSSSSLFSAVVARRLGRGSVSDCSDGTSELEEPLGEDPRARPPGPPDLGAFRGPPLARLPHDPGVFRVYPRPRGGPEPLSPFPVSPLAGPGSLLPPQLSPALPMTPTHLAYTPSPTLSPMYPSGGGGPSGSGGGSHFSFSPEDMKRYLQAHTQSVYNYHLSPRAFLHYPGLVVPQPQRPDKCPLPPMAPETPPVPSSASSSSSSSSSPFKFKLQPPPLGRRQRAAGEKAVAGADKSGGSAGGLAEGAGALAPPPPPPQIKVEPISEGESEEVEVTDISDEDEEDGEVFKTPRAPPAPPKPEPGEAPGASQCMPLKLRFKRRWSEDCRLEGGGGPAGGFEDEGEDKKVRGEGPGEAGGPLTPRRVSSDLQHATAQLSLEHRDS
# In short: (§1)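 Human transcription factors carrying a GST fusion were produced in yeast, bound to glutathione beads, tagged with DNA barcodes and pooled together with a tag-only sample. Each pool was held with 200 nmole of a random double-stranded 16-mer DNA library in Tris/NaCl/DTT/glycerol buffer for 30 min at room temperature, then washed, crosslinked in 0.1% formaldehyde, proximity-ligated with BsaI/T4 ligase (1 h, 37 °C), PCR-amplified and sequenced on an Illumina NextSeq500. Binding signal is the read frequency of each hexamer for a given factor divided by its frequency in the tag-only sample.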
# [2] = biological target: T2, ETV3L (Homo sapiens, UniProt Q6ZN32 1-361)
# T2 sequence: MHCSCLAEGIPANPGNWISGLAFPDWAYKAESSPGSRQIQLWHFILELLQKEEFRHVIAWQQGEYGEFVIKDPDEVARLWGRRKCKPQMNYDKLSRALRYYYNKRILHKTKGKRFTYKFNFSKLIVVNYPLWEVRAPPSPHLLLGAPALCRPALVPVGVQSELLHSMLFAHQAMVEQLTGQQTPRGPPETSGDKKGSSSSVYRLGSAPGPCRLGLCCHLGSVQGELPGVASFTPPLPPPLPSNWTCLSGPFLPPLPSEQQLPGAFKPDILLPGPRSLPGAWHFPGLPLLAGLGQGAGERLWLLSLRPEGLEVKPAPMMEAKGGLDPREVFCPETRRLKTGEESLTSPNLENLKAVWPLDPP
# In short: as §1
# [3] = biological target: T3, ETS2 (Homo sapiens, UniProt P15036 1-469)
# T3 sequence: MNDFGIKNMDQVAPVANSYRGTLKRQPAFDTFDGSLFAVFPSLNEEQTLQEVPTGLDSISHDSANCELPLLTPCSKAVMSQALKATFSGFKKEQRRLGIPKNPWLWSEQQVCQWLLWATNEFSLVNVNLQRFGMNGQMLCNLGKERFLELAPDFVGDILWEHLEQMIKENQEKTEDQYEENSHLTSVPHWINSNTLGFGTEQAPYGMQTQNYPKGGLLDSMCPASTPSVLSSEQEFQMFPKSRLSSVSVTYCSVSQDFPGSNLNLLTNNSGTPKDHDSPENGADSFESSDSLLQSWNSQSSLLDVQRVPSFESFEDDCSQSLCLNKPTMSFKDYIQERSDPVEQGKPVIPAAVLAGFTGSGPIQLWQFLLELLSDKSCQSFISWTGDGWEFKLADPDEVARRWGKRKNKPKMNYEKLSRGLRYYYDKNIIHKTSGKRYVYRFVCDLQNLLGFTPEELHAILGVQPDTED
# In short: as §1
# [4] = biological target: T4, SPDEF (Homo sapiens, UniProt O95238 1-335)
# T4 sequence: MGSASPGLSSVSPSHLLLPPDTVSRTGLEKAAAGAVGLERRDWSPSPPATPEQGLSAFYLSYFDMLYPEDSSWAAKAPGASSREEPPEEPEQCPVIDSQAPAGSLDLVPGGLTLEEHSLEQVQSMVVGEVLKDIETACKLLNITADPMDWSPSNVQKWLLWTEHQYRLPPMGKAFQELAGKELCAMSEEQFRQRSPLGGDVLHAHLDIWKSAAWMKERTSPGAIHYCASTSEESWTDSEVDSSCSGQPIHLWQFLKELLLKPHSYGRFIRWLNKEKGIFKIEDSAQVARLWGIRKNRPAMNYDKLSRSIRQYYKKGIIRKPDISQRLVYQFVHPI
# In short: as §1
# [5] = biological target: T5, ETV7 (Homo sapiens, UniProt Q9Y603 1-341)
# T5 sequence: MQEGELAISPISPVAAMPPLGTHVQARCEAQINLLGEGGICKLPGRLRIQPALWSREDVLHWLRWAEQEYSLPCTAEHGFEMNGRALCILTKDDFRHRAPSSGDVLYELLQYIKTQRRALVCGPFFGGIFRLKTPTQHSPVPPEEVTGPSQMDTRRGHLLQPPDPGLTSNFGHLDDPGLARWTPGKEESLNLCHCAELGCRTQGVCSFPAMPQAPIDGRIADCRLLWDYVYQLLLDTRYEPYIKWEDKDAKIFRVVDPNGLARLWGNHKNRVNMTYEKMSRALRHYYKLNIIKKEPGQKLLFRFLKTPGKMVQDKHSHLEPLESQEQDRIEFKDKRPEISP
# In short: as §1
# [6] = biological target: T6, ELF5 (Homo sapiens, UniProt Q9UKW6-2 1-255)
# T6 sequence: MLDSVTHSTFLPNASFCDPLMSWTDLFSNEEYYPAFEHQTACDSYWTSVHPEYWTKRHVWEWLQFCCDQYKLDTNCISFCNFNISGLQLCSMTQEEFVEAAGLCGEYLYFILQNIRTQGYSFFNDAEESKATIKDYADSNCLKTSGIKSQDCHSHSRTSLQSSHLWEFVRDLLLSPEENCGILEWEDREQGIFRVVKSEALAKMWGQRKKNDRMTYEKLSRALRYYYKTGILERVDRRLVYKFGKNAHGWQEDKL
# In short: as §1
# [7] = biological target: T7, ETV3 (Homo sapiens, UniProt P41162-2 1-143)
# T7 sequence: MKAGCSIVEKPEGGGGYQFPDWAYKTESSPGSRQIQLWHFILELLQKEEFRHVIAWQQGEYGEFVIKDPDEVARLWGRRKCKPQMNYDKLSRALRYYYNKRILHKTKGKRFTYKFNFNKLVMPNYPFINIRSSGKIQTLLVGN
# In short: as §1
# [8] = biological target: ETV6 (Homo sapiens, UniProt P41212 1-452)
# ETV6, sequence (P41212 whole entry): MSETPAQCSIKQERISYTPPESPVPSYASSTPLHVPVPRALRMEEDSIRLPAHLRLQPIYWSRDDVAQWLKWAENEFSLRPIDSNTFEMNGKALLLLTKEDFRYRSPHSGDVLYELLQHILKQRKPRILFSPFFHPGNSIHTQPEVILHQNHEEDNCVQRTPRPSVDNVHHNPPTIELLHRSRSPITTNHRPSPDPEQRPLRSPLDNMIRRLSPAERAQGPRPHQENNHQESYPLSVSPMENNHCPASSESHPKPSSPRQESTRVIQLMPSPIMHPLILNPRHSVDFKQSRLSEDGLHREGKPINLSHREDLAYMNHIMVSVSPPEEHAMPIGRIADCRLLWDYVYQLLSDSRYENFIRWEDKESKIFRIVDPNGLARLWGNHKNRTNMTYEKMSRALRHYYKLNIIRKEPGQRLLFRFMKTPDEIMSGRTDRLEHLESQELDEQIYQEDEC
# In short: as §1
Sequence,binding signal [1],binding signal [2],binding signal [3],binding signal [4],binding signal [5],binding signal [6],binding signal [7],binding signal [8]
CCTGGT,"1.37 fold enrichment (6-mer frequency, TF over GST control)","1.53 fold enrichment (6-mer frequency, TF over GST control)","1.43 fold enrichment (6-mer frequency, TF over GST control)","1.69 fold enrichment (6-mer frequency, TF over GST control)","1.31 fold enrichment (6-mer frequency, TF over GST control)","1.58 fold enrichment (6-mer frequency, TF over GST control)","1.49 fold enrichment (6-mer frequency, TF over GST control)","1.4 fold enrichment (6-mer frequency, TF over GST control)"
AAATTC,"1.29 fold enrichment (6-mer frequency, TF over GST control)","1.43 fold enrichment (6-mer frequency, TF over GST control)","1.33 fold enrichment (6-mer frequency, TF over GST control)","1.34 fold enrichment (6-mer frequency, TF over GST control)","1.28 fold enrichment (6-mer frequency, TF over GST control)","1.4 fold enrichment (6-mer frequency, TF over GST control)","1.3 fold enrichment (6-mer frequency, TF over GST control)","1.31 fold enrichment (6-mer frequency, TF over GST control)"
TATCGC,"1.18 fold enrichment (6-mer frequency, TF over GST control)","1.15 fold enrichment (6-mer frequency, TF over GST control)","1.1 fold enrichment (6-mer frequency, TF over GST control)","1.17 fold enrichment (6-mer frequency, TF over GST control)","1 fold enrichment (6-mer frequency, TF over GST control)","1.19 fold enrichment (6-mer frequency, TF over GST control)","1.13 fold enrichment (6-mer frequency, TF over GST control)","1.08 fold enrichment (6-mer frequency, TF over GST control)"
TCCCGA,"1.34 fold enrichment (6-mer frequency, TF over GST control)","1.21 fold enrichment (6-mer frequency, TF over GST control)","1.29 fold enrichment (6-mer frequency, TF over GST control)","1.37 fold enrichment (6-mer frequency, TF over GST control)","1.35 fold enrichment (6-mer frequency, TF over GST control)","1.52 fold enrichment (6-mer frequency, TF over GST control)","1.26 fold enrichment (6-mer frequency, TF over GST control)","1.22 fold enrichment (6-mer frequency, TF over GST control)"
CTCAGT,"1.11 fold enrichment (6-mer frequency, TF over GST control)","1.18 fold enrichment (6-mer frequency, TF over GST control)","1.1 fold enrichment (6-mer frequency, TF over GST control)","1.06 fold enrichment (6-mer frequency, TF over GST control)","1.12 fold enrichment (6-mer frequency, TF over GST control)","1.09 fold enrichment (6-mer frequency, TF over GST control)","1.24 fold enrichment (6-mer frequency, TF over GST control)","1.08 fold enrichment (6-mer frequency, TF over GST control)"
CTAACG,"1.23 fold enrichment (6-mer frequency, TF over GST control)","1.25 fold enrichment (6-mer frequency, TF over GST control)","1.15 fold enrichment (6-mer frequency, TF over GST control)","1.16 fold enrichment (6-mer frequency, TF over GST control)","1.26 fold enrichment (6-mer frequency, TF over GST control)","1.12 fold enrichment (6-mer frequency, TF over GST control)","1.17 fold enrichment (6-mer frequency, TF over GST control)","1.16 fold enrichment (6-mer frequency, TF over GST control)"
CTCACC,"1.33 fold enrichment (6-mer frequency, TF over GST control)","1.16 fold enrichment (6-mer frequency, TF over GST control)","1.11 fold enrichment (6-mer frequency, TF over GST control)","1.12 fold enrichment (6-mer frequency, TF over GST control)","1.06 fold enrichment (6-mer frequency, TF over GST control)","1.15 fold enrichment (6-mer frequency, TF over GST control)","1.14 fold enrichment (6-mer frequency, TF over GST control)","1.08 fold enrichment (6-mer frequency, TF over GST control)"
GCTCAT,"1.31 fold enrichment (6-mer frequency, TF over GST control)","1.19 fold enrichment (6-mer frequency, TF over GST control)","1.26 fold enrichment (6-mer frequency, TF over GST control)","1.12 fold enrichment (6-mer frequency, TF over GST control)","1.23 fold enrichment (6-mer frequency, TF over GST control)","1.19 fold enrichment (6-mer frequency, TF over GST control)","1.15 fold enrichment (6-mer frequency, TF over GST control)","1.21 fold enrichment (6-mer frequency, TF over GST control)"
AGTGTT,"1.13 fold enrichment (6-mer frequency, TF over GST control)","1.1 fold enrichment (6-mer frequency, TF over GST control)","1.1 fold enrichment (6-mer frequency, TF over GST control)","1.13 fold enrichment (6-mer frequency, TF over GST control)","1.14 fold enrichment (6-mer frequency, TF over GST control)","1.3 fold enrichment (6-mer frequency, TF over GST control)","1.08 fold enrichment (6-mer frequency, TF over GST control)","1.11 fold enrichment (6-mer frequency, TF over GST control)"
CCGCCG,"1.18 fold enrichment (6-mer frequency, TF over GST control)","1.2 fold enrichment (6-mer frequency, TF over GST control)","1.22 fold enrichment (6-mer frequency, TF over GST control)","1.34 fold enrichment (6-mer frequency, TF over GST control)","1.2 fold enrichment (6-mer frequency, TF over GST control)","1.31 fold enrichment (6-mer frequency, TF over GST control)","1.31 fold enrichment (6-mer frequency, TF over GST control)","1.23 fold enrichment (6-mer frequency, TF over GST control)"
ACGCCC,"1.24 fold enrichment (6-mer frequency, TF over GST control)","1.17 fold enrichment (6-mer frequency, TF over GST control)","1.12 fold enrichment (6-mer frequency, TF over GST control)","1.07 fold enrichment (6-mer frequency, TF over GST control)","1.03 fold enrichment (6-mer frequency, TF over GST control)","1.05 fold enrichment (6-mer frequency, TF over GST control)","1.15 fold enrichment (6-mer frequency, TF over GST control)","1.13 fold enrichment (6-mer frequency, TF over GST control)"
TGTTTA,"1.22 fold enrichment (6-mer frequency, TF over GST control)","1.2 fold enrichment (6-mer frequency, TF over GST control)","1.13 fold enrichment (6-mer frequency, TF over GST control)","1.17 fold enrichment (6-mer frequency, TF over GST control)","1.3 fold enrichment (6-mer frequency, TF over GST control)","1.19 fold enrichment (6-mer frequency, TF over GST control)","1.12 fold enrichment (6-mer frequency, TF over GST control)","1.19 fold enrichment (6-mer frequency, TF over GST control)"
